Among the data in PubChem BioAssay (EPA / NIEHS) are AC50 and outcome values, retold here.

Where “and” joins values, the source holds several entries; their conditions need not be identical. Identical values can stand only once. Inconclusive results are not listed. Calls of active or inactive are those of the source. How the source made its calls: active means hit-call score of the fitted dose curve at least 0.9, where 1 is the maximum; inconclusive means response in the unintended direction; inactive means score below 0.9.

Chain of human Acetylcholinesterase (AChE), ACHE (gene 43) (P22303 whole entry, looked up): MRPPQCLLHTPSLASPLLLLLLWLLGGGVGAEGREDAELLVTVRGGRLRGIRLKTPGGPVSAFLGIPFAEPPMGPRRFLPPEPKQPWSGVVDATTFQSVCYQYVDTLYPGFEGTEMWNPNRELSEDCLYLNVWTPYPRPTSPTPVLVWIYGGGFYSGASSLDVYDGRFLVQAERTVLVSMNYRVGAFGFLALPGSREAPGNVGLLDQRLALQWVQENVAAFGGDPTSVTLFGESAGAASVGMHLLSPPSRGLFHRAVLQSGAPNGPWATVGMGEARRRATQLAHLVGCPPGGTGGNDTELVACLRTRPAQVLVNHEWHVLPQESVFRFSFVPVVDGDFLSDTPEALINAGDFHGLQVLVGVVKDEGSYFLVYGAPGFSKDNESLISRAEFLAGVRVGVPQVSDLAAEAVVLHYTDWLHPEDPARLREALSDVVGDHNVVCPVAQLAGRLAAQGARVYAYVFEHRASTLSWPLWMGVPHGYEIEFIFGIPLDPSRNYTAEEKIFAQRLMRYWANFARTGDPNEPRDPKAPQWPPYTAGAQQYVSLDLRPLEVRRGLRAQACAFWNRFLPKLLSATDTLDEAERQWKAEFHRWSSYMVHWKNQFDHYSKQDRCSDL
Chain of human AMP-activated Protein Kinase, alpha 1 (AMPKa1), PRKAA1 (gene 5562) (Q13131 whole entry, looked up): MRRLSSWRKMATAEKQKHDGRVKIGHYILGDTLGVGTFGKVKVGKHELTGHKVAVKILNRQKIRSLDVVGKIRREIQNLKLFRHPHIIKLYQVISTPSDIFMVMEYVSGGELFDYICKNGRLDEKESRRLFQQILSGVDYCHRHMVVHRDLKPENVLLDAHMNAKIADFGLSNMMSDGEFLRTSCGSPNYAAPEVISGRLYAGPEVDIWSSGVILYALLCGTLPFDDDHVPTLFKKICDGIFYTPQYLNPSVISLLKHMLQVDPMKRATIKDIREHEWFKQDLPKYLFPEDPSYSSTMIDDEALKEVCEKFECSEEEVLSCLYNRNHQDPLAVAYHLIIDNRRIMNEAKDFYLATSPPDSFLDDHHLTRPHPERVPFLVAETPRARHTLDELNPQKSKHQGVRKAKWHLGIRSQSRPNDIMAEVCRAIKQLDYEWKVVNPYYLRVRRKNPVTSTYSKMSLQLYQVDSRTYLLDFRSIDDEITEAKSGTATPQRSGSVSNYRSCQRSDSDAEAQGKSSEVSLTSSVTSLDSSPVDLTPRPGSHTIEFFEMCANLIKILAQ

The target of one assay is rat CYP2D1, Cyp2d1 (gene 266684) (UniProt P10633). The experiment in a line: NVS_ADME_rCYP2D1: NovaScreen (NVS) CYP450-related Enzyme Activity (ADME) Assay for rat CYP2D1 (AID 2283122). The procedure, abridged: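 Cell-free fluorescence enzyme-activity assay on extracted rat CYP2D1 protein, read 0.75 h after dosing. Primary screen in duplicate at 10 uM; qualifying chemicals then run in concentration-response to 20 uM max, loss-of-signal versus acetonitrile baseline.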
Chain of rat CYP2D1, Cyp2d1 (gene 266684) (P10633 whole entry, looked up): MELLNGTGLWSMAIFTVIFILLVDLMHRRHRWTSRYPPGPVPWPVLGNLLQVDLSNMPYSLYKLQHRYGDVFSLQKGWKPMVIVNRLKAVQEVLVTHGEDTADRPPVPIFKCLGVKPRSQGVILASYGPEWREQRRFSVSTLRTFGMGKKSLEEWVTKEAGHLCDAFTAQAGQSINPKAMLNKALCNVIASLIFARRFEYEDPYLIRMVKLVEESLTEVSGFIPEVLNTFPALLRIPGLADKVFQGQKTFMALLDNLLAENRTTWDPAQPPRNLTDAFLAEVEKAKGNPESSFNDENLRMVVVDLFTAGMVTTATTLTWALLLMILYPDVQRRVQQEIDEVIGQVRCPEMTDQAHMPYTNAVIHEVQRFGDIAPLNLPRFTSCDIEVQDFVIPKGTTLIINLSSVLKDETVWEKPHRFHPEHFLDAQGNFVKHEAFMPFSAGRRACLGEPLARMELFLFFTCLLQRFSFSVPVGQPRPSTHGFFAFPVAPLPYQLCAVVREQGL
`C#CCOC(=O)[C@@H](C)Oc1ccc(Oc2ncc(Cl)cc2F)cc1`: the AC50 is 3.73 µM (active). As to `C=CCOC(Cn1ccnc1)c1ccc(Cl)cc1Cl` (stereo unspecified), the AC50 is 3.58 µM (active). Take `Oc1ccc(C(c2ccc(O)cc2)C(Cl)(Cl)Cl)cc1`: the concentration at half-maximal activity (AC50) was 2.7 µM (active). Same read-out and setting: to `CC(C)(C)[C@@H](O)[C@@H](Cc1ccc(Cl)cc1)n1cncn1` belongs 5.84 µM (active).

The next assay has as its target human Acetylcholinesterase (AChE), ACHE (gene 43) (UniProt P22303). The experiment in a line: NVS_ENZ_hAChE: NovaScreen (NVS) Enzymatic Assay for human Acetylcholinesterase (AChE) (AID 2283129). The procedure, abridged: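 Cell-free colorimetric enzyme-activity assay; compounds read 0.33 hour after dosing, loss of signal vs DMSO baseline. Primary screen in duplicate at 25 uM single concentration, with active compounds retested in concentration series.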
For `CC(=O)[C@H]1CC[C@H]2[C@@H]3CCC4=CC(=O)CC[C@]4(C)[C@H]3CC[C@]12C`, the AC50 is 4.82 µM (active). As for `S=C([S-])NCCNC(=S)[S-].[Mn+2]`, the compound was classed as inactive. Consider `CSC(=O)c1cccc2nnsc12`, for which the outcome was inactive.

Turning to `S=C(S)NCCNC(=S)S.[Mn+2].[S-]C([S-])=NCCN=C([S-])[S-].[Zn+2]`, the compound was called inactive.

In the next assay the target is human AMP-activated Protein Kinase, alpha 1 (AMPKa1), PRKAA1 (gene 5562) (UniProt Q13131). The experiment in a line: NVS_ENZ_hAMPKa1: NovaScreen (NVS) Enzymatic Assay for human AMP-activated Protein Kinase, alpha 1 (AMPKa1) (AID 2283130). The procedure, abridged:
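Recombinant human AMPKα1 activity was measured cell-free by fluorescent substrate conversion with electrophoretic mobility-shift separation, 1 h after dosing. Duplicate single-point screening was at 25 uM; actives (≥30% inhibition) were retested in concentration-response up to 50 uM.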
Take `S=C([S-])NCCNC(=S)[S-].[Mn+2]`: the AC50 was 8.83 µM (active). Same read-out and setting: next, `Oc1ccc(C(c2ccc(O)cc2)C(Cl)(Cl)Cl)cc1`: 19.6 µM (active); `S=C(S)NCCNC(=S)S.[Mn+2].[S-]C([S-])=NCCN=C([S-])[S-].[Zn+2]`: 1.87 µM (active) and 1.32 µM (active) and 2.26 µM (active).
